{
  "source": "the supplement of paper PMC10127200",
  "note": "Counter-ions that a name gives are not always drawn.",
  "data": [
    {"tested_on": "DU145", "assay": "Euclidean distance of Cell Painting phenotypic profile (signed KS, 77 features) to DMSO centroid (dimensionless distance); 5 or 10 uM (library dependent); higher = stronger phenotypic change vs DMSO (phenoactivity)", "conditions": "48 h", "summary_of_the_method": "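Phenoactivity is computed as Euclidean distance to the median vehicle profile. The profiles, drawn from 77 Harmony features scored as signed Kolmogorov-Smirnov statistics versus same-plate vehicle wells, were corrected for plate position, correlation-weighted and replicate-averaged at the top dose. Stained cells were imaged confocally at 20X (9 fields/well) after 48 h with library compounds at 10 or 5 uM, 0.1% DMSO final, in five cancer lines and a healthy fibroblast line.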", "values": [
      {"smiles": "CCCc1nn(C)c2c(=O)[nH]c(-c3cc(S(=O)(=O)N4CCN(C)CC4)ccc3OCC)nc12", "note": "[Sildenafil Mesylate]", "Euclidean distance": 0.989},
      {"smiles": "Cc1cnc(Nc2ccc(N3CCN(C)CC3)cc2)nc1Nc1cccc(S(=O)(=O)NC(C)(C)C)c1", "Euclidean distance": 3.18},
      {"smiles": "Cc1cc2ncc(C(=O)NCC(C)(C)NCC(=O)N3CCC[C@H]3C#N)cn2n1", "note": "[Anagliptin]", "Euclidean distance": 1.17},
      {"smiles": "O=C(OCc1ccccc1)c1ccccc1", "note": "[Benzyl benzoate]", "Euclidean distance": 0.936},
      {"smiles": "CO[C@H]1C[C@@H]2CC[C@@H](C)[C@@](O)(O2)C(=O)C(=O)N2CCCC[C@H]2C(=O)O[C@H]([C@H](C)C[C@@H]2CC[C@@H](OC(=O)C(C)(CO)CO)[C@H](OC)C2)CC(=O)[C@H](C)/C=C(\\C)[C@@H](O)[C@@H](OC)C(=O)[C@H](C)C[C@H](C)/C=C/C=C/C=C/1C", "Euclidean distance": 1.55},
      {"smiles": "CCS(=O)(=O)c1cccc(-c2cc(C(=O)NC3CCN(C)CC3)c(C)c3[nH]c4ncc(C)cc4c23)c1", "Euclidean distance": 2.89},
      {"smiles": "NC(=O)c1ccccc1O", "note": "[Salicylamide]", "Euclidean distance": 1.56},
      {"smiles": "CC(C(=O)O)c1ccc(C(=O)c2cccs2)cc1", "note": "(stereo not given) [Suprofen]", "Euclidean distance": 0.656},
      {"smiles": "CCCCCCCCCC(=O)N[C@H]1[C@H](Oc2c3cc4cc2Oc2ccc(cc2Cl)[C@@H](O[C@@H]2O[C@H](CO)[C@@H](O)[C@H](O)[C@H]2NC(C)=O)[C@@H]2NC(=O)[C@H](NC(=O)[C@@H]4NC(=O)[C@H]4NC(=O)[C@@H](Cc5ccc(c(Cl)c5)O3)NC(=O)[C@H](N)c3ccc(O)c(c3)Oc3cc(O)cc4c3)c3ccc(O)c(c3)-c3c(OC4O[C@H](CO)[C@@H](O)[C@H](O)[C@@H]4O)cc(O)cc3[C@@H](C(=O)O)NC2=O)O[C@H](CO)[C@@H](O)[C@@H]1O", "note": "(stereo not given in full) [Teicoplanin]", "Euclidean distance": 0.773},
      {"smiles": "Cc1cccc(C)c1NC(=O)C1CCCCN1C", "note": "(stereo not given) [Mepivacaine HCl]", "Euclidean distance": 0.454},
      {"smiles": "Cc1nc2cccc(N)c2c(=O)n1C1CCC(=O)NC1=O", "note": "(stereo not given) [Avadomide(CC-122)]", "Euclidean distance": 1.16},
      {"smiles": "CC[C@]1(O)C[C@@H]2CN(CCc3c([nH]c4ccccc34)[C@@](C(=O)OC)(c3cc4c(cc3OC)N(C)[C@H]3[C@@](O)(C(=O)OC)[C@H](OC(C)=O)[C@]5(CC)C=CCN6CC[C@]43[C@@H]65)C2)C1", "note": "[Vinblastine sulfate]", "Euclidean distance": 4.31},
      {"smiles": "CC1(COc2ccc3c(c2)ncn3-c2ccc3cccc(N4CCC(N)CC4)c3n2)COC1", "Euclidean distance": 3.27},
      {"smiles": "CCCCNc1ncc(-c2ccc(CN3CCOCC3)cn2)c(NC2CCC(O)CC2)n1", "note": "(stereo not given)", "Euclidean distance": 0.694},
      {"smiles": "CC(C[N+](C)(C)C)OC(N)=O", "note": "(stereo not given) [Bethanechol chloride]", "Euclidean distance": 0.866},
      {"smiles": "CN1CCC(=C2c3ccccc3C=Cc3ccccc32)CC1", "note": "[Cyproheptadine hydrochloride]", "Euclidean distance": 1.24},
      {"smiles": "O=C(NCc1ccccc1)c1csc(Nc2ccncn2)n1", "note": "[Thiazovivin]", "Euclidean distance": 2.87},
      {"smiles": "CCC[C@@H]1C[C@@H](C(=O)N[C@@H]([C@H]2O[C@H](SC)[C@H](O)[C@@H](O)[C@H]2O)[C@H](C)Cl)N(C)C1", "note": "[Clindamycin HCl]", "Euclidean distance": 0.99},
      {"smiles": "Cc1ccsc1/C=C/C1=NCCCN1C", "note": "[Morantel tartrate]", "Euclidean distance": 0.571},
      {"smiles": "CN(C)c1nc(N(C)C)nc(N(C)C)n1", "note": "[Altretamine]", "Euclidean distance": 0.807},
      {"smiles": "c1cnc(N2CCN(Cc3ccc4c(c3)OCO4)CC2)nc1", "note": "[Piribedil]", "Euclidean distance": 1.21},
      {"smiles": "Fc1cc(-c2cccc3ncc(-c4cnn(C5CCNCC5)c4)nc23)cc(F)c1CN1CCOCC1", "Euclidean distance": 2.11},
      {"smiles": "CN(C(=O)c1c(O)c2ccccc2n(C)c1=O)c1ccccc1", "note": "[Roquinimex]", "Euclidean distance": 1.13},
      {"smiles": "COc1cccc(CCc2ccccc2OCC(CN(C)C)OC(=O)CCC(=O)O)c1", "note": "(stereo not given) [Sarpogrelate hydrochloride]", "Euclidean distance": 0.739},
      {"smiles": "Cc1csc(-c2nnc(Nc3ccc(Oc4ncccc4-c4ccnc(N)n4)cc3)c3ccccc23)c1", "Euclidean distance": 2.83},
      {"smiles": "N=C(N)NC(=O)c1nc(Cl)c(N)nc1N", "note": "[Amiloride HCl]", "Euclidean distance": 0.844},
      {"smiles": "CCOC(=O)N1c2ccc(C(F)(F)F)cc2[C@@H](N(Cc2cc(C(F)(F)F)cc(C(F)(F)F)c2)C(=O)OC)C[C@H]1CC", "note": "[Torcetrapib]", "Euclidean distance": 1.01},
      {"smiles": "CC(C)C(=O)Oc1ccc(CO)cc1[C@H](CCN(C(C)C)C(C)C)c1ccccc1", "note": "[Fesoterodine Fumarate]", "Euclidean distance": 1.33},
      {"smiles": "CC1(C)S[C@@H]2[C@H](NC(=O)[C@H](N)c3ccccc3)C(=O)N2[C@H]1C(=O)O", "note": "[Ampicillin sodium]", "Euclidean distance": 1.06},
      {"smiles": "CCCCCOC(=O)Nc1nc(=O)n([C@@H]2O[C@H](C)[C@@H](O)[C@H]2O)cc1F", "note": "[Capecitabine]", "Euclidean distance": 1.15},
      {"smiles": "CNC(=O)c1ccc2cc([C@@]3(O)CCn4cncc43)ccc2c1", "note": "[TAK-700 (Orteronel)]", "Euclidean distance": 0.67},
      {"smiles": "CC1(C)OC[C@@H](COC(=O)CCc2ccc(OC[C@@H](O)CNCCNC(=O)N3CCOCC3)cc2)O1", "note": "[Landiolol hydrochloride]", "Euclidean distance": 1.25},
      {"smiles": "CS(=O)(=O)c1ccc(C2=C(c3ccccc3)C(=O)OC2)cc1", "note": "[Rofecoxib]", "Euclidean distance": 0.686},
      {"smiles": "C=C1[C@H](CO)[C@@H](O)C[C@@H]1n1cnc2c(=O)[nH]c(N)nc21", "note": "[Entecavir]", "Euclidean distance": 1.05},
      {"smiles": "CO[C@H]1C[C@@H]2CC[C@@H](C)[C@@](O)(O2)C(=O)C(=O)N2CCCC[C@H]2C(=O)O[C@H]([C@H](C)C[C@@H]2CC[C@@H](O)[C@H](OC)C2)CC(=O)[C@H](C)/C=C(\\C)[C@@H](O)[C@@H](OC)C(=O)[C@H](C)C[C@H](C)/C=C/C=C/C=C/1C", "note": "[Rapamycin (Sirolimus)]", "Euclidean distance": 1.21},
      {"smiles": "c1ccc2c(c1)CCCC2C1=NCCN1", "note": "(stereo not given) [Tetryzoline]", "Euclidean distance": 0.804},
      {"smiles": "Nc1ccc(S(=O)(=O)Nc2cnc3ccccc3n2)cc1", "note": "[Sulfaquinoxaline sodium]", "Euclidean distance": 1.65},
      {"smiles": "NC(=O)N1CCC(CC(=O)N2CCC([C@H]3c4ncc(Br)cc4CCc4cc(Cl)cc(Br)c43)CC2)CC1", "note": "[Lonafarnib]", "Euclidean distance": 1.33},
      {"smiles": "CNC[C@H](O)c1cccc(O)c1", "note": "[Phenylephrine HCl]", "Euclidean distance": 0.788},
      {"smiles": "CCn1cc(C(=O)O)c(=O)c2cc(F)c(N3CCNCC3)nc21", "note": "[Enoxacin Sesquihydrate]", "Euclidean distance": 0.79}
    ]}
  ]
}
